Experimental findings from the supplement of paper PMC6135742 are described below.

Counter-ions that a name gives are not always drawn. In all, about 2,600 compounds were measured (“total cell number (DAPI+ nuclei) relative to DMSO vehicle control”: median about -1.4, lowest 2% from about -23 on). This is one part of a sample in which the lowest values are shown more often than they occur.

The assay concerns jimpy (Plp1 jimpy) mouse iPSC-derived oligodendrocyte progenitor cells. The assay is described as follows: total cell number (DAPI+ nuclei) relative to DMSO vehicle control (SDs above negative control mean); higher = more surviving cells. The conditions noted are these: 10 µM; 3 days. As to the method: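 Primary phenotypic screen of >3,000 bioactive compounds (Selleck L1700 and Sigma LO1280 libraries) at a single dose of 10 µM. Compounds were added to jimpy (Plp1 mutant) mouse iPSC-derived OPCs at the start of thyroid hormone-induced oligodendrocyte differentiation, one well per compound in 384-well plates. After 3 days cells were stained for MBP, Sox10 and DAPI and imaged with an Operetta system. MBP+ oligodendrocyte number and total cell number were expressed as the number of SDs above the mean of the DMSO negative control on the same plate (n=16 control wells per plate). Hits were defined as >=4 SD for oligodendrocytes and >=2 SD for total cells.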
In turn, `CC[C@@]1(O)C(=O)OCc2c1cc1n(c2=O)Cc2cc3ccccc3nc2-1` [(S)-(+)-Camptothecin] gave a total cell number of -9.49.
In turn, `CC[C@@]1(O)C(=O)OCc2c1cc1n(c2=O)Cc2cc3ccccc3nc2-1` [Camptothecin] showed a total cell number of -22.6.
The compound `CC1C2Cc3ccc(O)cc3C1(C)CCN2CC1CC1` (single isomer, unassigned; (+)) [(+)-Cyclazocine] yielded a total cell number of -1.89.
With `CC(C)C1CNC(C(=O)O)C1CC(=O)O` (stereo unspecified) [Dihydrokainic acid] the figure was -0.564; with `Cc1cc([C@@H]2CCCN2C)on1` [ABT-418 hydrochloride], -4.48.
The compound `Clc1ccc(N2CCN(Cc3c[nH]c4ncccc34)CC2)cc1` [L-745,870 hydrochloride] registered a total cell number of -5.68.
Take `COC[C@H]1OC(=O)c2coc3c2[C@@]1(C)C1=C(C3=O)C2CCC(=O)[C@@]2(C)C[C@H]1OC(C)=O` (stereo partly specified) [Wortmannin from Penicillium funiculosum]: the total cell number was -3.09.
Compound `CC[C@@H]1/C=C/C=C/C[C@H](C)[C@H](O)[C@](C)(O)C(=O)[C@H](C)[C@@H](O)[C@H](C)C(=O)[C@H](C)[C@@H](O)[C@H](C)/C=C/C(=O)O[C@H]2[C@@H](C)[C@@H](CC1)O[C@@]1(CC[C@@H](C)[C@@H](C[C@H](C)O)O1)[C@@H]2C` [Oligomycin A] yielded a total cell number of -27.5.
Compound `NC(Cc1cc(O)c(O)cc1O)C(=O)O` (racemic) [6-Hydroxy-DL-DOPA] registered a total cell number of -2.36.
As to `O=c1ccc2[nH]cc(C3=CCNCC3)c2[nH]1`, the total cell number was 0.673.
With `CC1=NN=C(c2ccc(N)cc2)c2cc3c(cc2C1)OCO3` the figure was -0.785; with `CO[C@H]1CC[C@@H](O[C@H]2C[C@H]([C@]3(C)CC[C@]4(C[C@H](O)[C@@H](C)[C@@H]([C@@H](C)/C=C(\C)C(=O)[C@H](C)C[C@H](C)C(=O)O)O4)O3)O[C@]3(O[C@@H]([C@H]4O[C@@](O)(CO)[C@H](C)C[C@@H]4C)C[C@@H]3C)[C@@H]2C)O[C@@H]1C` [Nanchangmycin], -27.5.
The compound `COc1cc(C(O)CN)ccc1O` (racemic) [(±)-Normetanephrine hydrochloride] registered a total cell number of -1.67.
`COc1cc2c(cc1OC)C1CC(=O)C(CC(C)C)CN1CC2` (stereo unspecified) [Tetrabenazine]: the total cell number was -0.277.
Under `CC(N)C(O)c1ccc(O)c(O)c1` (single isomer, unassigned; (-)) [(-)-alpha-Methylnorepinephrine] stands -0.161; under `CCCCC/C=C\C/C=C\C/C=C\C/C=C\CCCC(=O)NCc1ccc(O)c(OC)c1` [Arvanil], -8.09.
